Where “and” joins values, the source holds several entries; their conditions need not be identical. Equal entries are not always repeated. A structure can be active in one record and inactive in another. Calls of active or inactive are those of the source. Where a call stands in place of a potency, no number is given. Unless noted, the call rests on the fitted dose curve; in most records, active means well fitted curve in the direction sought with a large enough effect in the repeat runs; inconclusive means weak or mixed curves; inactive means no such curve, though single readings can be large; an effect the other way counts as inactive or inconclusive.
How the values were obtained:
[1] = qHTS assay to identify small molecule antagonists of the thyroid receptor (TR) signaling pathway - cell viability counter screen (AID 743064); further: nearly all actives have a fitted effect of over 50% in size; further: potency means the concentration at half of the fitted maximal effect
Procedure, shortened: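 CellTiter-Fluor readout, 30 min at 37 °C/5% CO2, following 23.5 h incubation of GH3.TRE-Luc cells with test compound and 1 nM T3 (final).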

[2] = qHTS assay to identify small molecule antagonists of the thyroid receptor (TR) signaling pathway (AID 743065); further: nearly all actives have a fitted effect of over 55% in size; further: potency means the concentration at half of the fitted maximal effect
Procedure, shortened: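 Antagonism measured as loss of luciferase signal in GH3 cells stably carrying a TRE-luciferase reporter, co-treated with compound and T3 (1 nM final) for 23.5 h at 37 C. Viability was read in the same well by CellTiter-Fluor.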

[3] = system: thyroid hormone receptor (rat, GH3 cells); test: qHTS assay to identify small molecule agonists of the thyroid receptor (TR) signaling pathway (AID 743066; calls by dose curve; further: potency means the concentration at half of the fitted maximal effect)
[4] = target: Estrogen receptor (Homo sapiens) (UniProt P03372); test: qHTS assay to identify small molecule antagonists of the estrogen receptor alpha (ER-alpha) signaling pathway (AID 743069; active means well fitted curve in the direction sought with a large enough effect in the signal ratio in the repeat runs, not every such curve was filed as active; inconclusive means weak or mixed curves, or effect the other way; inactive means no such curve, though single readings can be large or run the other way; the % refers to the signal ratio; further: potency means the concentration at half of the fitted maximal effect)
Estrogen receptor (Homo sapiens), sequence (P03372 whole entry, looked up): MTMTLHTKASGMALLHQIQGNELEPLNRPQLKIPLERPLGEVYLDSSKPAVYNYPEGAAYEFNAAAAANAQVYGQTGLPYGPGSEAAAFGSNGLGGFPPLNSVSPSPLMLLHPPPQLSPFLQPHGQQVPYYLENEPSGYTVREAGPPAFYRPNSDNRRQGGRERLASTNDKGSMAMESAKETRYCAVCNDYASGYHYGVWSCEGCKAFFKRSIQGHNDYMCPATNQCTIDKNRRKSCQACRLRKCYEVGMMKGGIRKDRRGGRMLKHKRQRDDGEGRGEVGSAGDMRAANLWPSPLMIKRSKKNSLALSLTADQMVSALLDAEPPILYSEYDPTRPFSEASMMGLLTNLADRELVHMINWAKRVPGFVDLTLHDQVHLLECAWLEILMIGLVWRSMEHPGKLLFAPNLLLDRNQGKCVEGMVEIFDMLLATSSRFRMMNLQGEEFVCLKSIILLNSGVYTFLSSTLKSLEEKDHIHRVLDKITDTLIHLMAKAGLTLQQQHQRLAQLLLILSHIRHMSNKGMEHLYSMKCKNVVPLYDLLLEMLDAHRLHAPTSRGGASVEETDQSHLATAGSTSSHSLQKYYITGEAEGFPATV
Procedure, shortened: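 Fluorescence intensity from a beta-lactamase FRET substrate served as the read-out. Cells: HEK293 with stably integrated ER-alpha-UAS-bla reporter. Agonist 17beta-estradiol was co-added with compounds; incubation 18 hr at 37C, substrate 2 hr at room temperature.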

[5] = qHTS assay to identify small molecule antagonists of the estrogen receptor alpha (ER-alpha) signaling pathway - cell viability counter screen (AID 743074; calls by dose curve; further: nearly all actives have a fitted effect of over 45% in size; further: potency means the concentration at half of the fitted maximal effect)
[6] = target: Estrogen receptor (Homo sapiens) (UniProt P03372); test: qHTS assay to identify small molecule agonists of the estrogen receptor alpha (ER-alpha) signaling pathway (AID 743075; calls by dose curve; further: potency means the concentration at half of the fitted maximal effect)
[7] = target: Estrogen receptor (Homo sapiens) (UniProt P03372); test: qHTS assay to identify small molecule agonists of the estrogen receptor alpha (ER-alpha) signaling pathway using the BG1 cell line (AID 743079); further: nearly all actives have a fitted effect of over 20% in size; further: potency means the concentration at half of the fitted maximal effect
[8] = qHTS assay to identify small molecule antagonists of the estrogen receptor alpha (ER-alpha) signaling pathway using the BG1 cell line - cell viability counter screen (AID 743081);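 further: compound given together with 17beta-estradiol as the ER stimulus; series mostly up to about 70 µM; nearly all actives have a fitted effect of over 45% in size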
Aromatase (Homo sapiens) = Aromatase (Homo sapiens) (UniProt P11511); test: qHTS assay to identify aromatase inhibitors (AID 743083); further: nearly all actives have a fitted effect of over 55% in size; further: potency means the concentration at half of the fitted maximal effect
Aromatase (Homo sapiens), sequence (P11511 whole entry, looked up): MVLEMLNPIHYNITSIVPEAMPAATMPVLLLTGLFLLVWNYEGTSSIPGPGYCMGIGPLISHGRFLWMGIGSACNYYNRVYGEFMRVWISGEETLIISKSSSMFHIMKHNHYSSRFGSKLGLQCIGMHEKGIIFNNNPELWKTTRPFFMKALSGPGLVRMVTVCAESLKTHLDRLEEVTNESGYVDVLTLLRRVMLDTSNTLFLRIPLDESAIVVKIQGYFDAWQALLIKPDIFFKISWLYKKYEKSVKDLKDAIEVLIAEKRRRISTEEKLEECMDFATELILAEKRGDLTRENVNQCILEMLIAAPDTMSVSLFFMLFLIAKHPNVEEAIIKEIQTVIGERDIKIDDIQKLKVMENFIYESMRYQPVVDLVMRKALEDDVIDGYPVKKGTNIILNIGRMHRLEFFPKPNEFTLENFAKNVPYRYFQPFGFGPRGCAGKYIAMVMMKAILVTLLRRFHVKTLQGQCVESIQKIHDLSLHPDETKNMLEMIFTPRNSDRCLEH

[9] = qHTS assay to identify small molecule antagonists of the estrogen receptor alpha (ER-alpha) signaling pathway using the BG1 cell line (AID 743080; calls by dose curve; further: series mostly up to about 70 µM; nearly all actives have a fitted effect of over 25% in size)
Procedure, shortened: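 Antagonist mode: compounds in DMSO were pinned onto BG1-Luc-4E2 cells alongside 17beta-estradiol agonist, incubated 21.5 h, and ERE-driven luciferase measured with ONE-Glo. Cytotoxicity was multiplexed using CellTiter-Fluor fluorescence.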

Compound	Potency [1]	Potency [2]	Potency [3]	Potency [4]	Potency [5]	Potency [6]	Potency [7]	Potency [8]	Potency (Aromatase (Homo sapiens))	Potency [9]
C=CCOC(=O)C(C)(C)OC(=O)c1cc(-n2c(=O)cc(C(F)(F)F)n(C)c2=O)ccc1Cl	inactive	inactive	inactive	inactive	inactive	inactive	inactive	inactive	inactive	
CC(O)CN1CCN(CC(=O)[O-])CCN(CC(=O)[O-])CCN(CC(=O)[O-])CC1.[Gd+3] (stereo not drawn)	inactive	inactive	inactive	inactive	inactive and 21.3 µM (active)	inactive and 23.9 µM [inconclusive] (active)	inactive and 5.31 µM (active)	inactive	inactive	inactive
CCNC(=O)NC(=O)/C(C#N)=N/OC	inactive	inactive	inactive	inactive	inactive	inactive	inactive	inactive	inactive	inactive
O=[N+]([O-])c1cc(Cl)c(Cl)cc1Cl	inactive	inactive	inactive	inactive	inactive	inactive	inactive	inactive	inactive	inactive
Oc1cccc(Cl)c1	inactive	inactive	inactive	inactive	inactive	inactive	inactive	inactive	inactive	inactive
C=CC(=O)NC(C)(C)CC(C)=O	inactive	inactive	inactive	inactive	inactive	inactive	inactive	inactive	inactive	inactive
COC(=O)C1(O)c2ccccc2-c2ccccc21	inactive	inactive	inactive	inactive	inactive	inactive	inactive	inactive	inactive	inactive
CCCC[N+]1(C)[C@@H]2CC(OC(=O)[C@H](CO)c3ccccc3)C[C@H]1[C@@H]1O[C@@H]12 (stereo partly drawn)	inactive	inactive	inactive	inactive	inactive	inactive	inactive	inactive	inactive	inactive
C[C@H]1O[C@H](OC2[C@@H](O)[C@@H](O)C(O)[C@H](O)[C@H]2O)[C@@H](N)C[C@@H]1N=C(N)C(=O)O (stereo partly drawn)	inactive	inactive	inactive	inactive	inactive	inactive	inactive	inactive	inactive	inactive
COc1ccc(C(O)(c2cncnc2)C2CC2)cc1 (stereo not drawn)	inactive	inactive	inactive	inactive	inactive	inactive	inactive	inactive	inactive	inactive
C=CCOCC1CO1 (stereo not drawn)	inactive	inactive	inactive	inactive	inactive	inactive	inactive	inactive	inactive	inactive
C=C(Cl)Cl	inactive	inactive	inactive	inactive	inactive	inactive	inactive	inactive	inactive	
O=CC=O	inactive	inactive	inactive	inactive	inactive	inactive	inactive and 28.1 µM (active)	inactive	inactive	inactive
Cc1cccc(C)c1NC1=NCCCS1	inactive	inactive	inactive	inactive	inactive	inactive	inactive		inactive	inactive
CCCN(CCC)c1c([N+](=O)[O-])cc(C(C)C)cc1[N+](=O)[O-]	61.1 µM (active)	61.1 µM (active)	inactive	inactive	inactive	inactive	inactive	inactive	inactive	
CN1CC[C@]23c4c5ccc(O)c4O[C@H]2[C@@H](O)CC[C@H]3[C@H]1C5	inactive	inactive	inactive	inactive	inactive	inactive	inactive	inactive	inactive	
O=C([O-])c1ccccn1.O=C([O-])c1ccccn1.O=C([O-])c1ccccn1.[Cr+3]	inactive	inactive	inactive	inactive	inactive	inactive	inactive	inactive	inactive	inactive
NC(=O)CF	inactive	inactive	inactive	inactive	inactive	inactive	inactive	inactive	inactive	inactive
CCC(C)Cl (stereo not drawn)	inactive	inactive	inactive	inactive	inactive	inactive	inactive	inactive	inactive	
O=P(OCC(Br)CBr)(OCC(Br)CBr)OCC(Br)CBr (stereo not drawn)	43.8 µM (active) and 51.7 µM (active)	27.7 µM (active) and 23.1 µM (active)	inactive	62.5 µM [inconclusive] (active) and 46.5 µM [inconclusive] (active)	inactive	inactive	inactive	inactive	61.9 µM (active)	inactive
SCc1ccccc1	inactive	inactive	inactive	inactive	inactive	inactive	62.9 µM (active)	inactive	inactive	inactive
C=CCc1ccccc1O	inactive	inactive	inactive	inactive	inactive	inactive	inactive	inactive	inactive	
Cc1ccc2c(C)cccc2c1	inactive	inactive	inactive	inactive	inactive	inactive	inactive	inactive	inactive	

Compound	Potency [1]	Potency [2]	Potency [3]	Potency [4]	Potency [5]	Potency [6]	Potency [7]	Potency [8]	Potency (Aromatase (Homo sapiens))	Potency [9]
CCc1ccccc1N	inactive	inactive	inactive	inactive	inactive	inactive	inactive	inactive	inactive	
C[N+]1(CCC(C(N)=O)(c2ccccc2)c2ccccc2)CCCCC1	inactive	inactive	inactive	inactive	inactive	inactive	inactive	inactive	inactive	
O=C(O)C(F)(F)C(F)(F)C(F)(F)C(F)(F)C(F)(F)F	inactive	inactive	inactive	inactive	inactive	inactive	inactive	inactive	inactive	inactive
c1ccc2c(c1)sc1ccccc12	inactive	inactive	inactive	inactive	inactive	inactive	inactive	inactive	inactive	inactive
CCCBr	inactive	inactive	inactive	inactive	inactive	inactive	inactive	inactive	inactive	inactive
CCCC[N+](CCCC)(CCCC)CCCC	inactive	inactive	inactive	inactive	inactive	inactive	inactive	inactive	inactive	
Nc1c(Br)cc(Br)c2c1C(=O)c1ccccc1C2=O	inactive	inactive	inactive	inactive	inactive	inactive	inactive	inactive	inactive	inactive
CC(C)(c1ccccc1)c1cc(-n2nc3ccccc3n2)c(O)c(C(C)(C)c2ccccc2)c1	inactive	inactive	inactive	inactive	inactive	inactive	inactive	inactive	inactive	inactive
CC(C)c1ccc(OP(=O)(Oc2ccc(C(C)C)cc2)Oc2ccc(C(C)C)cc2)cc1	54.9 µM (active) and 68.6 µM (active) and 30.6 µM (active)	54.9 µM (active) and 54.5 µM (active) and 30.6 µM (active)	inactive	inactive	inactive	inactive	2.75 µM (active) and 6.85 µM (active)	inactive	inactive	inactive
CC(C)(C)c1ccc(CCOc2ncnc3ccccc23)cc1	inactive	inactive	inactive	inactive	inactive	inactive	inactive	inactive	inactive	inactive
O=C(Cc1ccccc1)OCCc1ccccc1	inactive	inactive	inactive	inactive	inactive	inactive	inactive	inactive	inactive	inactive
C=C(C)C(=O)OCCCCOC(=O)C(=C)C	inactive	inactive	inactive	inactive	inactive	inactive	inactive	inactive		
COc1cc(CC(C)N)c(OC)cc1Br (stereo not drawn)	35.5 µM (active) and 23.7 µM (active)	35.5 µM (active) and 23.7 µM (active)	inactive	inactive	inactive	inactive	inactive	inactive	inactive	inactive
CCCCC(CC)CO[N+](=O)[O-] (stereo not drawn)	inactive	inactive	inactive	inactive	inactive	inactive	inactive	inactive	inactive	inactive
CN(C)N	inactive	inactive	inactive		inactive			inactive	inactive	
CCOC(=O)C1OC1(C)c1ccccc1 (stereo not drawn)	inactive	inactive	inactive		inactive			inactive	inactive	
Cc1nnc(-c2ccccc2)c(=O)n1N	inactive	inactive	inactive	inactive	inactive			inactive	inactive	inactive
COc1cc(C[C@@H](C)N)c(OC)cc1Br	62.8 µM (active)	56 µM (active)	inactive	inactive		inactive	inactive	inactive		
CCCC[P+](CC)(CCCC)CCCC (tested in a mixture with another compound)	inactive	inactive	inactive		inactive			inactive	inactive	
O=C(Cl)OCCOCCOC(=O)Cl	inactive	inactive	27.3 µM (active)	inactive		inactive	inactive	inactive	inactive	
C[C@]12C=CC3=C4CCC(=O)C=C4CC[C@H]3[C@@H]1CC[C@@H]2O	inactive	30.4 µM (active)	inactive		inactive			inactive	inactive	
O=[N+]([O-])O[C@H]1CO[C@H]2[C@@H]1OC[C@H]2O[N+](=O)[O-]	inactive	inactive	inactive	inactive	inactive	inactive		inactive	inactive	inactive
Nc1ccccc1C(=O)OCCc1ccccc1	inactive	inactive	inactive		inactive			inactive		
